Sampled rows, rich in hits. Any-hit rate of the full collection: about 5.9%.
GLP1R inv ag = qHTS of GLP-1 Receptor Inverse Agonists (Inhibition Mode); Potency, µM (doses to about 38.3 µM), for inactives: at the top dose activity change, negative = inhibition, actives largely listed as inhibitors; AID 624417, 2012; 1.6% of 410,000 active; HEK293 GLP-1R CRE-luciferase, luminescence, 24 h; GLP-1R form is constitutively active; note: % is set by controls: 0 for no effect and ±100 for the full control effect; nearly all actives have a fitted effect of over 55% in size
Target sequence (P43220 whole entry, looked up): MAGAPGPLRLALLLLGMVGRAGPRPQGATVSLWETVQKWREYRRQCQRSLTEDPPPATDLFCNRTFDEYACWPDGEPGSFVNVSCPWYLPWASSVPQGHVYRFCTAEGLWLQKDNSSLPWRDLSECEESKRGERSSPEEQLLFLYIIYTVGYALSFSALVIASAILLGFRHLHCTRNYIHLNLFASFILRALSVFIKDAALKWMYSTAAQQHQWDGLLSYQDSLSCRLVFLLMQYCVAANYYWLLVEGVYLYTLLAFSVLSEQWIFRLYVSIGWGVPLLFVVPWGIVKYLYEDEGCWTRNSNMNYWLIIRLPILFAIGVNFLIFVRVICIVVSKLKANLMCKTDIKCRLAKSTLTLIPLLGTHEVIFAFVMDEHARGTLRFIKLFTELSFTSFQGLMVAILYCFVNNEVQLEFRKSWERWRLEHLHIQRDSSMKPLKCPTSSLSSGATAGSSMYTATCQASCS
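qHTS in 1536-well format: reporter HEK293 cells expressing constitutive GLP-1R activity in DMEM + 10% Nu serum, 24 hr with compounds at 37 deg C, luminescence read after 12 min with detection reagent.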
Gal4-VP16 FLuc = VP16 counterscreen qHTS for inhibitors of ROR gamma transcriptional activity; Drosophila S2 Gal4-VP16 UAS-luciferase, luminescence, 20 h; Potency, µM (highest dose often 53.6 µM), for inactives: at the top dose activity, negative = inhibition, actives largely listed as inhibitors; AID 2546, 2010; 3.5% of 310,000 active;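 note: Gal4-VP16 expression switched on by copper sulfate through the metallothionein promoter; % is set by controls: 0 for no effect and ±100 for the full control effect; nearly all actives have a fitted effect of over 50% in size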
GLP-1R agonist = qHTS of GLP-1 Receptor Agonists; Glucagon-like peptide 1 receptor (Homo sapiens), P43220; HEK293 GLP-1R CRE-luciferase, luminescence, 4-6 h; cells express a hypersensitive GLP-1R form; Potency, µM (top dose mostly 45.6 µM), for inactives: top-dose activation, most hits filed as activators; 0.007% of 380,000 active; note: % of control where 0% means no effect
HEK293 tox = qHTS of GLP-1 Receptor Inverse Agonists: Cytotox Screen; Potency, µM (series often up to 38.3 µM), for the others: at the top dose activity change, negative = inhibition, usual class: inhibitors; 0.13% of 410,000 active; HEK293 cAMP-luciferase reporter cells, luminescence, 24 h;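 note: loss of luciferase light is scored as toxicity; % is set by controls: 0 for no effect and ±100 for the full control effect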
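Compound-treated cells are incubated 24 hr at 37 deg C under 5% CO2 after a 12 hour attachment period, then luciferase detection reagent is added and luminescence is measured following 12 min at room temperature; lowered signal indicates toxicity.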
RORgamma inh = qHTS for inhibitors of ROR gamma transcriptional activity; Drosophila S2 Gal4-RORgamma UAS-luciferase reporter, 20 h; AID 2551, 2010; Potency, µM (series often up to 53.6 µM), without a hit: at the top dose activity change, negative = inhibition, usual class: inhibitors; 5.4% of 310,000 active; note: % is set by controls: 0 for no effect and ±100 for the full control effect; nearly all actives have a fitted effect of over 60% in size
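Drosophila Schneider cells stably carrying a metallothionein-driven Gal4 DBD–ROR gamma fusion and a UAS-Photinus luciferase reporter were exposed to compound for 1 hr, then induced with copper sulfate (700 uM final) for 20 hr at ambient temperature before luminescence reading.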
* marks the source's active call; other numbers are inactive results. Calls come from the whole dose curve; as a rule, active = well fitted curve in the direction sought with a large enough effect; inconclusive = small, poorly fitted or top-dose-only effect, or another doubt; inactive = no such curve, though single readings can be large; an effect the other way counts as inactive or inconclusive. Potency is the fitted concentration of half-maximal effect.

What do the screens show for `c1ccc(Nc2nc(N3CCCCC3)nc(N3CCCCC3)n2)cc1`?
GLP1R inv ag: 10µM*; Gal4-VP16 FLuc: 5.9%; GLP-1R agonist: -0.9%; HEK293 tox: -13.0%; RORgamma inh: -18.6%

How did COC(=O)N[C@@H](c1cccc(C)c1)C(C(C)=O)C(=O)OC (some centres not stated) do in these assays?
Gal4-VP16 FLuc: -5.4%; RORgamma inh: 8.1%

Results for NC(=S)N/N=C/c1cccnc1 ?
Gal4-VP16 FLuc: 3.2%; GLP-1R agonist: -5.3%; RORgamma inh: 10.5%

How did NS(=O)(=O)c1cccc(NC(=O)COc2ccc([N+](=O)[O-])cc2)c1 do in these assays?
GLP1R inv ag: -13.0%; Gal4-VP16 FLuc: -3.8%; GLP-1R agonist: -7.8%; HEK293 tox: -0.6%; RORgamma inh: 34.2%

How did NS(=O)(=O)c1ccc(CCNC(=O)CSc2nc3ccsc3c(=O)n2CCCCCC(=O)O)cc1 do in these assays?
GLP1R inv ag: 11.3%; Gal4-VP16 FLuc: -3.8%; GLP-1R agonist: -0.3%; HEK293 tox: 11.3%; RORgamma inh: 7.94µM*

Results for COc1ccc(CNC(=O)CC(c2ccc(OC)cc2)N2Cc3ccccc3C2=O)cc1 (configuration not stated) ?
GLP1R inv ag: 0.3%; HEK293 tox: -4.2%

How did O=C(c1cnc(N2CCCCC2)c2ccccc12)N1CCN(c2ccc(Cl)cc2)CC1 do in these assays?
GLP1R inv ag: inconclusive; HEK293 tox: -11.1%

What do the screens show for `Cc1c(Cl)cccc1NC(=S)NCc1ccccc1`?
GLP1R inv ag: inconclusive; GLP-1R agonist: -1.7%; HEK293 tox: -22.6%

Results for CCc1c2c(nc3ccc4c(c13)OCCO4)-c1nc3ccccc3c(=O)n1C2 ?
Gal4-VP16 FLuc: 12.6µM*; RORgamma inh: 2.51µM*

What do the screens show for `CCOC(=O)Cc1csc(N/N=C\c2cccc(Br)c2)n1`?
GLP1R inv ag: inconclusive; Gal4-VP16 FLuc: inconclusive; GLP-1R agonist: 14.6%; HEK293 tox: -21.9%; RORgamma inh: 10µM*

What do the screens show for `Cc1ccc2[nH]cc(C(c3ccccc3)c3cccs3)c2c1` (configuration not stated)?
GLP1R inv ag: 10µM*; HEK293 tox: -13.3%

Results for COc1cccc(N2CCN(c3ncnc4onc(-c5ccc(Cl)cc5)c34)CC2)c1 ?
GLP1R inv ag: inconclusive; HEK293 tox: 22.8%

What do the screens show for `CCCCCCCn1c(=O)c(C(=O)OC)c(N)c2ccccc21`?
GLP1R inv ag: 11.2µM*; Gal4-VP16 FLuc: 1.26µM*; GLP-1R agonist: 17.3%; HEK293 tox: 3.0%; RORgamma inh: 1.78µM*

Results for Cc1ccc(C(=O)NNC(=O)c2ccc(S(=O)(=O)N3CCCCC3)cc2)cc1 ?
GLP1R inv ag: -17.0%; GLP-1R agonist: -18.3%; HEK293 tox: 4.7%

Results for COC(=O)c1cc2oc3ccccc3c2n1Cc1ccccn1 ?
GLP1R inv ag: 4.47µM*; Gal4-VP16 FLuc: -5.5%; GLP-1R agonist: 13.3%; HEK293 tox: -14.6%; RORgamma inh: 6.6%

Results for O=C(CC1N=C2c3ccccc3N=C(SCc3ccc(Cl)cc3)N2C1=O)NCCc1ccccc1 (configuration not stated) ?
GLP1R inv ag: 7.5%; HEK293 tox: 8.1%
